Assay results reported in PubChem BioAssay (Tox21).
Results filed as inconclusive are left out. Activity calls are given as the source filed them. The call rests on the fitted dose curve; in most records, active means well fitted cell-killing curve with a large enough effect in the repeat runs; inconclusive means weak or mixed curves, or effect the other way; inactive means flat fitted curve, though single readings scatter.

Experiment: Caspase-3/7 induction in HepG2 cells by small molecules, qHTS cell viability counter screen (AID 1346981); further: nearly all actives have a fitted effect of over 30% in size
Conditions: CellTiter-Fluor fluorescence, 17 h; series mostly up to 92.4 µM; activity change, negative = cytotoxicity: at the top concentration
Text: U.S. Tox21 Program National Center for Advancing Translational Sciences [NCATS] NIH Chemical Genomics Center [NCGC] U.S. Environmental Protection Agency [EPA] National Institutes of Environmental Health Sciences [NIEHS] National Toxicology Program [NTP] U.S. Food and Drug Administration [FDA] Tox21 Assay Overview: Apoptosis is a process of programmed cell death and plays a central role in the development of multicellular organisms. It is a highly regulated process and induces cell death by activating caspases, which are the members of cysteine aspartic acid-specific protease (caspase) family. Caspases involved in apoptosis are classified by their mechanism of action as initiator caspases (caspase-2, -8, -9 and -10) and executioner caspases (caspase-3, -6, and -7). Inhibition of apoptosis results in number of cancers, autoimmune diseases, inflammatory diseases and viral infection. To identify small molecule compounds that induce apoptosis, a homogeneous, luminescent Caspase-Glo 3/7 assay was used. Wild type HepG2 cells were used to screen Tox21 libraries for identifying caspase-3/7 activity inducers. Also cytotoxicity of the compounds was tested in parallel by measuring the cell viability using CellTiter-Fluor assay system in the same wells.
Tox21 Assay Protocol Summary: HepG2 cells were dispensed at 2,000 per well in 5uL of culture medium into white solid bottom 1536-well plates (Corning Life Sciences, Corning, NY) using a Multidrop Combi (Thermo Scientific, Waltham, MA) dispenser. The assay plates were incubated at 37 C and 5% CO2 for 5hr, and then 23nL of compounds dissolved in DMSO and positive control were transferred using a Pintool station ([…], San Diego, CA). The assay plates were incubated at 37C and 5% CO2 for 17hr. For cytotoxicity read, after 16hr incubation at 37C, 1uL CellTiter-Fluor reagent (Promega Corporation, Madison, WI) was added to each well of the assay plates using Flying Reagent Dispenser (FRD, Aurora Discovery, San Diego, CA). After 1hr incubation at 37C and 5% CO2, the fluorescence signal was quantified using a ViewLux plate reader (PerkinElmer, Shelton, CT).
On the % scale 0 is the no-effect control and ±100 the full control effect; potency means the concentration at half of the fitted maximal effect.

Row | Compound | activity change, negative = cytotoxicity | Potency
1 | C/C=C/c1ccc(OC)c(OC)c1 | -3.83% (inactive) | 
2 | CC(C)(C)CC(C)(C)c1ccccc1O |  | 61.4 µM (active)
3 | CCC(=O)OCCc1ccccc1 | -0.814% (inactive) | 
4 | O=C(O)CCCCCCC(=O)O | -1.38% (inactive) | 
5 | COC(=O)CC#N | 0.571% (inactive) | 
6 | C(=C/c1ccccc1)/c1ccccc1 | -0.14% (inactive) | 
7 | CCCCCCCCCCCCCOP(=O)(O)O | 4.81% (inactive) | 
8 | O=c1cccc[nH]1 | 4.29% (inactive) | 
9 | CCCCCCCOC(=O)c1ccccc1C(=O)OCCCCCCC | 7.32% (inactive) | 
10 | COc1cccc(O)c1 | -7.32% (inactive) | 
11 | Oc1cc2ccccc2cc1O | 7.9% (inactive) | 
12 | C[C@@]12C(=O)OC(=O)[C@]1(C)C1CCC2O1 |  | 2.98 µM (active)
13 | O=C1c2c(O)ccc(O)c2C(=O)c2c(NCCNCCO)ccc(NCCNCCO)c21 |  | 11.9 µM (active)
14 | O=C1c2c(O)ccc([N+](=O)[O-])c2C(=O)c2c([N+](=O)[O-])ccc(O)c21 |  | 24.1 µM (active)
15 | C=CC(=O)OCCOCC(CC)(COCCOC(=O)C=C)COCCOC(=O)C=C |  | 63.7 µM (active)
16 | CCCCCCCCCCc1ccccc1 | -0.314% (inactive) | 
17 | O=C1C=CC(=O)N1c1ccccc1 |  | 61.1 µM (active)
18 | CCCCOc1ccc(C(=O)CCN2CCCCC2)cc1 | -0.0091% [at 42.5 µM] (inactive) | 
19 | C/C=C/C(=O)Oc1c(CCCCCC(C)C)cc([N+](=O)[O-])cc1[N+](=O)[O-] |  | 27.3 µM (active)
20 | CCN(CC)CCNc1ccc(CO)c2sc3ccccc3c(=O)c12 |  | 13.3 µM (active)

Row | Compound | activity change, negative = cytotoxicity | Potency
21 | O=C(NO)c1ccccc1 | 8% (inactive) | 
22 | Cc1cccc(C)n1 | 2.04% (inactive) | 
23 | CCOC(=O)CN | 4.14% (inactive) | 
24 | CC1(C)C(=O)N(Br)C(=O)N1Br | 4.76% (inactive) | 
25 | ClC/C=C\CCl | 5.06% (inactive) | 
26 | CO[C@H]1C=CO[C@@]2(C)Oc3c(C)c(O)c4c(O)c(cc(O)c4c3C2=O)NC(=O)/C(C)=C\C=C/[C@H](C)[C@H](O)[C@@H](C)[C@@H](O)[C@@H](C)[C@H](OC(C)=O)[C@@H]1C |  | 61.6 µM (active)
27 | CCCCCCCC(=O)OCC | 0.415% (inactive) | 
28 | O=C(Nc1ccc(Cl)cc1)Nc1ccc(Cl)c(C(F)(F)F)c1 |  | 29.8 µM (active)
29 | Cc1ccc(N)cc1O | -6.48% (inactive) | 
30 | C[Si](C)(C)Cl | -0.285% (inactive) | 
31 | COC(=O)CC(C)CCC=C(C)C (stereo not given) | -0.376% (inactive) | 
32 | CN1[C@@H]2CC[C@H]1CC(OC(=O)C(CO)c1ccccc1)C2 (stereo not given in full) |  | inactive
33 | CCCCCCCC/C=C\CCCCCCCC(=O)NCc1ccc(O)c(OC)c1 | 0.359% [at 42.5 µM] (inactive) | 
34 | Clc1ccccc1CN1CCc2sccc2C1 | -2.07% [at 42.5 µM] (inactive) | 
35 | CCCCCCCOC(=O)c1ccc(O)cc1 | -10.5% (inactive) | 
36 | CCc1cccc(CC)c1NC(=O)C(=O)O | 6.63% (inactive) | 
37 | COc1cc(C=C2CCC/C(=C\c3ccc(O)c(OC)c3)C2=O)ccc1O |  | 29.8 µM (active)
38 | CCC(C)c1ccccc1 (stereo not given) | -5.82% (inactive) | 
39 | CC(=O)c1ccccc1N | 7.62% (inactive) | 
40 | C/C=C/C=N/NC(=O)c1ccncc1 | 0.443% [at 42.5 µM] (inactive) | 
